KB-V1 MDR tox: KB-V1 MDR subline cytotoxicity; KB-V1 MDR cells viability, CellTiter-Glo, 72 h; AID 1347076; Potency, µM (doses to about 46.1 µM), usual class: cytotoxic; hit rate 3.4% among 400,000; note: % is set by controls: 0 for no effect and ±100 for the full control effect; nearly all actives have a fitted effect of over 60% in size
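Cytotoxicity toward P-gp-expressing KB-V1 cells was determined as loss of CellTiter-Glo luminescence after 72 h at 37 degrees C. Compounds were tested in quantitative HTS format across a concentration range, with curves fitted to normalized data.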
KB-3-1 cytotox: KB-3-1 parental cell cytotoxicity; KB-3-1 viability, CellTiter-Glo ATP luminescence, 72 h; Potency, µM (series often up to 46.1 µM), most hits filed as cytotoxic; hit rate 1.4% among 400,000; AID 1347075; note: % is set by controls: 0 for no effect and ±100 for the full control effect; nearly all actives have a fitted effect of over 60% in size
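Cytotoxicity in the drug-sensitive parental line KB-3-1 was scored as loss of CellTiter-Glo luminescence following 72 h incubation with compound. Values come from curve fitting of normalized concentration-response data.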
ELG1 repair inh: ELG1-dependent DNA repair inhibition | HEK293T ELG1-luciferase reporter, luminescence, 16 h; DNA damage induced by 5-fluorouridine | Potency, µM (highest dose often 46.1 µM), for inactives: top-dose activity change, negative = inhibition, actives largely listed as inhibitors | hit rate 2.3% among 330,000 | AID 504467; note: % is set by controls: 0 for no effect and ±100 for the full control effect; nearly all actives have a fitted effect of over 55% in size
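5-Fluorouridine DNA damage + compound/DMSO, 2,000 cells/well, 16 h, 37 °C/5% CO2. ONE-Glo, 30 min RT, luminescence. Readout = decrease in reporter signal.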
SW480 rerep: DNA re-replication induction in SW480 cells. SW480 DNA re-replication, Hoechst DNA content imaging, 48 h. Potency, µM (top dose mostly 46.1 µM), without a hit: top-dose re-replication activation, usual class: activators. hit rate 1.8% among 340,000. AID 624297; note: % of control where 0% means no effect; nearly all actives have a fitted effect of over 55% in size
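250 cells/well; 23 nL cpd via pin tool; 48 hr, 37 C, 5% CO2; Hoechst 40 min; imager read of total nuclear intensity, ex 405/em 500-530 nm.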
MCF10A rereplic: DNA re-replication induction in MCF 10a cells | MCF 10A DNA re-replication, Hoechst nuclear intensity, 48 h | Potency, µM (highest dose often 46.1 µM), without a hit: at the highest dose activity, positive = re-replication, hits mostly activators | hit rate 2.9% among 350,000 | AID 624296; note: % of control where 0% means no effect; nearly all actives have a fitted effect of over 50% in size
Starred values were filed as active, the others as inactive; i = inactive; ? = inconclusive; . = no result shown. Only some compounds are listed: those with a hit (about 8.2% of all), similar ones and a draw of the others. Calls come from the whole dose curve; as a rule, active = well fitted curve in the direction sought with a large enough effect; inconclusive = small, poorly fitted or top-dose-only effect, or another doubt; inactive = no such curve, though single readings can be large; an effect the other way counts as inactive or inconclusive. Potency is the fitted concentration of half-maximal effect.

SMILES	KB-V1 MDR tox	KB-3-1 cytotox	ELG1 repair inh	SW480 rerep	MCF10A rereplic
Cc1nnc(NC(=O)c2ccc(S(=O)(=O)N3CCCCC3)cc2)s1	i	i	7%	-11%	2%
O=C(Cn1ncc(Cl)c(Cl)c1=O)Nc1ccc2c(c1)OCO2	?	?	6.5µM*	-2%	0.73µM*
CCOC(=O)c1cc2c(=Cc3ccc(N(C)C)cc3)c3ccccc3n2[n+]1C	?	2.1µM*	.	?	25%
Cc1sc2ncnc(N3CCN(S(=O)(=O)c4ccccc4)CC3)c2c1C	7.3µM*	i	?	-7%	12%
COC(=O)c1ccc(NC(=O)COc2ccc(N(C)S(=O)(=O)c3ccc(C)cc3)cc2)cc1	.	.	?	-5%	18µM*
Cc1cc(C)n(-c2nc(NC(C)C)nc(NC(C)C)n2)n1	?	i	2.9µM*	2.9µM*	18%
Cc1cc(=O)[nH]c(N/N=C/c2cc(C)n(-c3ccccc3)c2C)n1	i	i	?	?	4%
COc1ccc(N(C(=O)CCl)C(C(=O)NCCc2ccccc2)c2cccs2)cc1 (centres undefined)	18µM*	7.3µM*	?	3.3µM*	?
O=C(c1cccc(S(=O)(=O)N2CCOCC2)c1)N1CCN(Cc2ccc3c(c2)OCO3)CC1	?	i	-9%	-3%	1%
Cc1ccc(C(=O)CSc2nc3cc(S(=O)(=O)N4CCOCC4)ccc3o2)cc1	i	i	-17%	-3%	6%
CN(C)c1ccc(/C=C/c2cc[n+](C)cc2)cc1	i	23µM*	?	?	?
CN(CC(=O)Nc1ccc(S(=O)(=O)N2CCCC2)cc1)Cc1cccc(Cl)c1Cl	18µM*	?	?	.	?
CC(=O)c1cccc(-c2ccnc3c2CC(C(=O)NCc2ccncc2)O3)c1 (centres undefined)	i	i	.	.	.
O=C(NC1CC1)c1cccc(NC(=O)c2cnn(-c3ccccc3)n2)c1	15µM*	i	12µM*	-7%	3%
Cc1cccn2c(=O)c3cc(C(=O)NCCN4CCOCC4)c(=N)n(CCCN4CCOCC4)c3nc12	i	i	-6%	1.2µM*	?
CN(CC(=O)NCc1ccc(F)cc1)CC(=O)Nc1ccc(Cl)c(C(F)(F)F)c1	i	?	?	4%	?
COc1ccccc1N(C)c1cc2c(c3c1ccn3C)C1CCC2O1 (centres undefined)	i	?	.	.	.
Cc1ccc(NC(=S)N/N=C/c2ccc(Cl)c([N+](=O)[O-])c2)cc1	i	i	6%	-6%	?
Cc1ccc(S(=O)(=O)ON2C(=O)c3ccccc3C2=O)c(C)c1	i	i	-22%	?	13µM*
COc1ccc(N(CC(=O)Nc2cc(C)on2)S(=O)(=O)c2cc(C)ccc2C)cc1	5.8µM*	?	-23%	?	23%
O=C(NC(=S)Nc1ccccn1)c1cc(-c2ccccc2)nc2ccccc12	16µM*	i	?	?	8%
O=C(CN1CCOCC1)N1CCN(c2nnc(-c3ccccc3)c3ccccc23)CC1	i	i	-4%	1%	-2%
Cc1ccc(NC(=O)COc2ccccc2C(=O)Nc2ccccc2)cc1	i	i	.	.	.
Cc1ccc(CN2CCN(CC(=O)NCCCN3CCN(c4ccc(F)cc4)CC3)C2=O)cc1	i	16µM*	?	-3%	5%
C[C@]12c3[nH]c4cc(-c5ccco5)ccc4c3CCN1C(=O)[C@@H](CC(=O)NCc1cccc(C(F)(F)F)c1)C[C@@H]2C(=O)N1CCCCC1	?	18µM*	-7%	?	-41%
SMILES	KB-V1 MDR tox	KB-3-1 cytotox	ELG1 repair inh	SW480 rerep	MCF10A rereplic
Cc1nc2ccc(S(=O)(=O)Nc3ccccc3C)cc2s1	18µM*	?	?	?	?
COc1ccc(OC)c(NC(=O)CSCc2cnn(-c3ccccc3)c2-n2cccc2)c1	i	i	-15%	1%	?
CC(Sc1nc2ccccc2c(=O)n1CC1CCCO1)C(=O)N(C)Cc1ccccc1 (centres undefined)	i	?	?	-8%	10%
Cn1c(=O)cc(SCC(=O)NCc2ccc(F)cc2)c2cc(Cl)ccc21	?	i	.	.	.
COc1cc(C(=O)OCC(C)=O)cc(NC(=O)c2ccco2)c1OC	i	i	?	-8%	?
COc1ccc2nc(NC(=O)C3CCCN(S(=O)(=O)c4cccc5nsnc45)C3)sc2c1 (centres undefined)	i	i	12µM*	?	?
O=C(/C=C/c1ccc(O)cc1)c1ccccc1	i	i	?	30%	?
